High-throughput results (PubChem BioAssay)
An excerpt weighted towards active compounds, which were near 21% of everything screened.
Pf growth 48h – P. falciparum growth inhibition at 48 hours (one generation) | Potency, µM (top dose mostly 28.7 µM), hits mostly inhibitors | P. falciparum luciferase growth in erythrocytes, 48 h | AID 504832 | 5.9% of 310,000 active
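Growth was read as firefly luciferase luminescence after a 48 h, 37 C, 5% CO2 exposure of compounds to reporter-bearing P. falciparum cultures (0.1% parasitemia, 2% hematocrit final) in Albumax-supplemented RPMI 1640.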
Pf growth 96h – P. falciparum growth inhibition at 96 hour, primary screen for plastid delayed-death inhibitors; P. falciparum luciferase reporter growth, 96 h; Potency, µM (top dose mostly 28.7 µM), hits mostly inhibitors; 6.9% of 320,000 active; AID 504834
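Infected RBCs, 2% Hct / 0.05% parasitemia final; luciferase-reporter P. falciparum; cpd 96 h, 37 C, 5% CO2; luciferase detection reagent; luminescence.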
Cycloheximide cs – affects cycloheximide protein synthesis inhibition readout, counter-screen. cell reporter, cycloheximide protein synthesis inhibition counterscreen. max response, %. 12% of 300,000 active; in the data active means max response mostly above about 13%, no sharp cut-off; inactive means mostly below about 14%; further: read at 38.3 µM for the half of the compounds with a filed dose
Shiga toxin inh – blocks Shiga toxin action in Vero cells; Vero cells, Shiga toxin protein synthesis inhibition reporter; inhibition, % at 38.7 µM; 9.2% of 290,000 active; AID 2315; in the data active means inhibition mostly above about 28%, no sharp cut-off; inactive means mostly below about 43%
Of the large screens only hits and unclear results are named; the others gave an inactive call. Unless noted, the call rests on the fitted dose curve; in most records, active means well fitted inhibition curve with a large enough effect; inconclusive means small, poorly fitted or top-dose-only effect, or another doubt; inactive means no such curve, though single readings can be large or run the other way.

CCOP(=S)(OCC)O/N=C(\C#N)c1ccccc1Cl	none (no result: Pf growth 48h, Pf growth 96h)
CCOCCCNC(=O)NC(=O)CN1CCN(S(=O)(=O)c2ccc3c(c2)OCCO3)CC1	none
CCOc1ccc(CCNC(=O)C2CCN(c3nn4c(=O)cc(C)nc4s3)CC2)cc1	Pf growth 48h 10.4µM
COc1ccccc1NC(=O)NC1(C(=O)NCC2CCCO2)CCCCC1 (stereo unspecified)	none
CCCC(C)NC(=O)COc1ccc(S(=O)(=O)c2ccc(OCC(=O)NC(C)CCC)cc2)cc1 (stereo unspecified)	Pf growth 48h 11.7µM, Pf growth 96h inconclusive
CC1CCc2[nH]c3ccc(C(=O)N(C)CC(=O)Nc4ccc(F)cc4)cc3c2C1 (stereo unspecified)	none
Cc1ccsc1C1NC(=O)c2ccccc2N1 (stereo unspecified)	Cycloheximide cs 22.8
CCc1ccc(OCC(=O)N/N=C/c2ccc(OS(=O)(=O)c3ccc(C)cc3)c(OC)c2)cc1	Pf growth 48h inconclusive, Pf growth 96h inconclusive, Cycloheximide cs 12.8
O=C(NNC(=O)c1ccccc1Cl)c1ccco1	Cycloheximide cs 17
CNC(=S)N(CCc1ccc(OC)c(OC)c1)Cc1cc2c(C)cc(C)cc2[nH]c1=O	Pf growth 48h inconclusive, Pf growth 96h 12µM
CCCN1CCC(=O)N(C(CSc2ccc(OC)cc2)c2ccccc2)CC1 (stereo unspecified)	Cycloheximide cs 42, Shiga toxin inh 156 (no result: Pf growth 48h, Pf growth 96h)
Cc1cc(NC(=O)c2ccc(C)c([N+](=O)[O-])c2)no1	Pf growth 96h inconclusive, Shiga toxin inh 32
Cc1cccn2c(=O)c3cc(C(=O)NC4CCCC4)c(=N)n(CC4CCCO4)c3nc12 (stereo unspecified)	Pf growth 48h inconclusive
CN(C(=O)CSc1nc(N)cc(N)n1)C1CCS(=O)(=O)C1 (stereo unspecified)	none
COC(=O)C(Cc1ccccc1)NC(=O)CCCC(=O)NCc1cccc(OC)c1 (stereo unspecified)	none
COc1ccc(C2C=C(c3ccccc3)Nc3ncnn32)cc1 (stereo unspecified)	Pf growth 48h inconclusive
O=C(O)c1ccc(-c2ccc(Cl)cc2Cl)o1	none (no result: Pf growth 48h)
O=C(Nc1ccc(NC(=O)c2cccs2)cc1)c1ccccc1	Cycloheximide cs 23.9, Shiga toxin inh 45.9
CCOC(=O)c1cccc(NC(=O)c2cccs2)c1	none (no result: Pf growth 48h, Pf growth 96h)
CCCCN1CC(O)=C(c2nc3ccccc3[nH]2)C1=N	Cycloheximide cs 47.1
COc1ccc(C2CC(C(F)(F)F)n3ncc(C(=O)Nc4cccc(O)c4)c3N2)cc1OC (stereo unspecified)	Pf growth 48h 10µM (no result: Pf growth 96h)
Cc1cccc(NC(=O)c2ccc(NCC3CCCO3)c([N+](=O)[O-])c2)n1 (stereo unspecified)	Cycloheximide cs 19, Shiga toxin inh 68
CCOC(=O)c1c(O)c2ccccc2oc1=O	none
COC(=O)c1sc(Nc2ccccc2)nc1C	Cycloheximide cs 35.3, Shiga toxin inh 103.7
Cc1cc(NC(c2cccnc2)c2ccc3cccnc3c2O)no1 (stereo unspecified)	Pf growth 48h 2.1µM, Pf growth 96h 4.1µM
CCN(CC)C(=O)C(=O)Nc1ccc(Oc2ccccc2)cc1	Cycloheximide cs 24, Shiga toxin inh 78
COc1ccc2[nH]c3c(=O)n4c(nc3c2c1)SCCC4	Cycloheximide cs 25
Cc1cccc(C)c1NC(=O)C1c2cccc[n+]2CC(=O)N1Cc1cccs1 (stereo unspecified)	none
O=C(Nc1ccc(N2CCOCC2)cc1)C1CC(=O)N(c2ccccc2)C1 (stereo unspecified)	none
COc1ccc(S(=O)(=O)N2CCC(C(=O)NCCc3c[nH]c4ccccc34)CC2)cc1	Pf growth 48h inconclusive, Pf growth 96h inconclusive
CC(C)C(C)(C#N)NC(=O)CSc1nc(C2CCCCC2)n(-c2ccccc2)n1 (stereo unspecified)	Pf growth 48h inconclusive, Pf growth 96h inconclusive
CCOC(=O)c1cc2c(=O)n3ccccc3nc2n(Cc2ccco2)c1=NC(=O)c1cccc(OC)c1	Pf growth 48h inconclusive, Pf growth 96h inconclusive
COc1ccc(C(=O)NC(Nc2ccc(C)cc2)C(Cl)(Cl)Cl)cc1 (stereo unspecified)	Pf growth 48h inconclusive
Cc1cc2c(c(=O)n1CCN(C)C)C(c1ccc(Cl)cc1)C(C#N)=C(N)O2 (stereo unspecified)	Pf growth 96h inconclusive
COc1cc2cc(C(c3nnnn3C3CCCC3)N3CCc4ccccc43)c(=O)[nH]c2cc1OC (stereo unspecified)	Pf growth 48h inconclusive, Pf growth 96h 9.3µM
N#CCCN(C(=O)COC(=O)COc1ccccc1Cc1ccccc1)c1ccccc1	none (no result: Cycloheximide cs, Shiga toxin inh)
O=S(=O)(c1ccc(Br)cc1)c1cnc2ccccc2n1	Pf growth 48h inconclusive, Pf growth 96h 12µM
COc1ccccc1CCC(=O)Nc1cccc(S(=O)(=O)N2CCOCC2)c1	Pf growth 48h inconclusive
CCN1C(=O)/C(=C\c2cccn2-c2ccc([N+](=O)[O-])cc2)N(CC)C1=S	none
O=S(=O)(O)c1ccc(N=Nc2ccccc2)cc1	none
CCOC(=O)c1ccccc1NC(=O)CSc1nc(N)cc(N)n1	Pf growth 96h 12µM
CCC(=O)N1CCN(c2ccc(NC(=S)NC(=O)C(C)C)cc2)CC1	Pf growth 48h inconclusive, Pf growth 96h inconclusive
Cn1c(-c2ccc(C(C)(C)C)cc2)n[nH]c1=S	Cycloheximide cs 36, Shiga toxin inh 59
O=C(OCCOc1ccccc1)c1n[nH]c2ccccc12	Cycloheximide cs 47, Shiga toxin inh 55
CCOc1ccccc1NS(=O)(=O)c1cn(C)nc1C	none
CCN(CC)C(=O)c1ccc(N(Cc2ccccc2)S(C)(=O)=O)cc1	none
Cc1cc(C)c2cc(C#N)c(N3CCCN(C(=S)NCCCN(C)C)CC3)nc2c1	Pf growth 96h 10µM
CC(C)(C)C(=O)c1cn(CC(=O)NCc2ccco2)c2ccccc12	Cycloheximide cs 36.0, Shiga toxin inh 96.3
CC1=C(C(=O)OC(C)C)C(c2ccc3c(c2)OCO3)NC(=O)N1 (stereo unspecified)	Pf growth 96h inconclusive
Cc1c(C(=O)Nc2ccc(OCc3ccccc3)cc2)cccc1[N+](=O)[O-]	none
CCCC(O)(CCC)C(=O)NN(C(=O)OC)c1ccccc1	none
COc1ccccc1OCCC(=O)Nc1nc(C)cs1	Cycloheximide cs 15
O=C(O)c1ccc2c(c1)C(=O)N([C@@H](C(=O)O)C(c1ccccc1)c1ccccc1)C2=O	none
N/C(=N\OC(=O)c1ccc(Cl)c(Cl)c1)c1cccnc1	Cycloheximide cs 26 (no result: Pf growth 48h)
C=CCc1cccc(CNc2c(C)cc(C)cc2C)c1O	none
Cc1cnc(NC(=O)Cc2ccccc2Cl)s1	none
Cc1cccc(NC(=S)N/N=C2\CC(C)(C)Oc3ccc(O)cc32)c1	Pf growth 48h inconclusive, Pf growth 96h inconclusive
COc1ccc(CCNC(=O)C2CCCN(S(=O)(=O)c3cc(C)ccc3OC)C2)cc1OC (stereo unspecified)	Pf growth 48h 11.7µM, Pf growth 96h 5.22µM
